From the supplement of paper PMC11732987, “Enantioselective OTUD7B fragment discovery through chemoproteomics screening and high-throughput optimisation” (Communications Chemistry, 2025)

Tests used:
Test in all cases: log2 ratio of Biotin-Ahx-Ub-VS probe labelling (fragment/DMSO); higher = less target engagement (more negative = stronger competition), active = hit call of the paper (q ≤ 0.05, log2 ratio ≤ -1)
Settings in all cases: compound concentration: 200 uM; treatment time: 3 h
USP34 = USP34 (UniProt Q70CQ2)
Sequence of USP34 (Q70CQ2 whole entry, the tested form may be a part): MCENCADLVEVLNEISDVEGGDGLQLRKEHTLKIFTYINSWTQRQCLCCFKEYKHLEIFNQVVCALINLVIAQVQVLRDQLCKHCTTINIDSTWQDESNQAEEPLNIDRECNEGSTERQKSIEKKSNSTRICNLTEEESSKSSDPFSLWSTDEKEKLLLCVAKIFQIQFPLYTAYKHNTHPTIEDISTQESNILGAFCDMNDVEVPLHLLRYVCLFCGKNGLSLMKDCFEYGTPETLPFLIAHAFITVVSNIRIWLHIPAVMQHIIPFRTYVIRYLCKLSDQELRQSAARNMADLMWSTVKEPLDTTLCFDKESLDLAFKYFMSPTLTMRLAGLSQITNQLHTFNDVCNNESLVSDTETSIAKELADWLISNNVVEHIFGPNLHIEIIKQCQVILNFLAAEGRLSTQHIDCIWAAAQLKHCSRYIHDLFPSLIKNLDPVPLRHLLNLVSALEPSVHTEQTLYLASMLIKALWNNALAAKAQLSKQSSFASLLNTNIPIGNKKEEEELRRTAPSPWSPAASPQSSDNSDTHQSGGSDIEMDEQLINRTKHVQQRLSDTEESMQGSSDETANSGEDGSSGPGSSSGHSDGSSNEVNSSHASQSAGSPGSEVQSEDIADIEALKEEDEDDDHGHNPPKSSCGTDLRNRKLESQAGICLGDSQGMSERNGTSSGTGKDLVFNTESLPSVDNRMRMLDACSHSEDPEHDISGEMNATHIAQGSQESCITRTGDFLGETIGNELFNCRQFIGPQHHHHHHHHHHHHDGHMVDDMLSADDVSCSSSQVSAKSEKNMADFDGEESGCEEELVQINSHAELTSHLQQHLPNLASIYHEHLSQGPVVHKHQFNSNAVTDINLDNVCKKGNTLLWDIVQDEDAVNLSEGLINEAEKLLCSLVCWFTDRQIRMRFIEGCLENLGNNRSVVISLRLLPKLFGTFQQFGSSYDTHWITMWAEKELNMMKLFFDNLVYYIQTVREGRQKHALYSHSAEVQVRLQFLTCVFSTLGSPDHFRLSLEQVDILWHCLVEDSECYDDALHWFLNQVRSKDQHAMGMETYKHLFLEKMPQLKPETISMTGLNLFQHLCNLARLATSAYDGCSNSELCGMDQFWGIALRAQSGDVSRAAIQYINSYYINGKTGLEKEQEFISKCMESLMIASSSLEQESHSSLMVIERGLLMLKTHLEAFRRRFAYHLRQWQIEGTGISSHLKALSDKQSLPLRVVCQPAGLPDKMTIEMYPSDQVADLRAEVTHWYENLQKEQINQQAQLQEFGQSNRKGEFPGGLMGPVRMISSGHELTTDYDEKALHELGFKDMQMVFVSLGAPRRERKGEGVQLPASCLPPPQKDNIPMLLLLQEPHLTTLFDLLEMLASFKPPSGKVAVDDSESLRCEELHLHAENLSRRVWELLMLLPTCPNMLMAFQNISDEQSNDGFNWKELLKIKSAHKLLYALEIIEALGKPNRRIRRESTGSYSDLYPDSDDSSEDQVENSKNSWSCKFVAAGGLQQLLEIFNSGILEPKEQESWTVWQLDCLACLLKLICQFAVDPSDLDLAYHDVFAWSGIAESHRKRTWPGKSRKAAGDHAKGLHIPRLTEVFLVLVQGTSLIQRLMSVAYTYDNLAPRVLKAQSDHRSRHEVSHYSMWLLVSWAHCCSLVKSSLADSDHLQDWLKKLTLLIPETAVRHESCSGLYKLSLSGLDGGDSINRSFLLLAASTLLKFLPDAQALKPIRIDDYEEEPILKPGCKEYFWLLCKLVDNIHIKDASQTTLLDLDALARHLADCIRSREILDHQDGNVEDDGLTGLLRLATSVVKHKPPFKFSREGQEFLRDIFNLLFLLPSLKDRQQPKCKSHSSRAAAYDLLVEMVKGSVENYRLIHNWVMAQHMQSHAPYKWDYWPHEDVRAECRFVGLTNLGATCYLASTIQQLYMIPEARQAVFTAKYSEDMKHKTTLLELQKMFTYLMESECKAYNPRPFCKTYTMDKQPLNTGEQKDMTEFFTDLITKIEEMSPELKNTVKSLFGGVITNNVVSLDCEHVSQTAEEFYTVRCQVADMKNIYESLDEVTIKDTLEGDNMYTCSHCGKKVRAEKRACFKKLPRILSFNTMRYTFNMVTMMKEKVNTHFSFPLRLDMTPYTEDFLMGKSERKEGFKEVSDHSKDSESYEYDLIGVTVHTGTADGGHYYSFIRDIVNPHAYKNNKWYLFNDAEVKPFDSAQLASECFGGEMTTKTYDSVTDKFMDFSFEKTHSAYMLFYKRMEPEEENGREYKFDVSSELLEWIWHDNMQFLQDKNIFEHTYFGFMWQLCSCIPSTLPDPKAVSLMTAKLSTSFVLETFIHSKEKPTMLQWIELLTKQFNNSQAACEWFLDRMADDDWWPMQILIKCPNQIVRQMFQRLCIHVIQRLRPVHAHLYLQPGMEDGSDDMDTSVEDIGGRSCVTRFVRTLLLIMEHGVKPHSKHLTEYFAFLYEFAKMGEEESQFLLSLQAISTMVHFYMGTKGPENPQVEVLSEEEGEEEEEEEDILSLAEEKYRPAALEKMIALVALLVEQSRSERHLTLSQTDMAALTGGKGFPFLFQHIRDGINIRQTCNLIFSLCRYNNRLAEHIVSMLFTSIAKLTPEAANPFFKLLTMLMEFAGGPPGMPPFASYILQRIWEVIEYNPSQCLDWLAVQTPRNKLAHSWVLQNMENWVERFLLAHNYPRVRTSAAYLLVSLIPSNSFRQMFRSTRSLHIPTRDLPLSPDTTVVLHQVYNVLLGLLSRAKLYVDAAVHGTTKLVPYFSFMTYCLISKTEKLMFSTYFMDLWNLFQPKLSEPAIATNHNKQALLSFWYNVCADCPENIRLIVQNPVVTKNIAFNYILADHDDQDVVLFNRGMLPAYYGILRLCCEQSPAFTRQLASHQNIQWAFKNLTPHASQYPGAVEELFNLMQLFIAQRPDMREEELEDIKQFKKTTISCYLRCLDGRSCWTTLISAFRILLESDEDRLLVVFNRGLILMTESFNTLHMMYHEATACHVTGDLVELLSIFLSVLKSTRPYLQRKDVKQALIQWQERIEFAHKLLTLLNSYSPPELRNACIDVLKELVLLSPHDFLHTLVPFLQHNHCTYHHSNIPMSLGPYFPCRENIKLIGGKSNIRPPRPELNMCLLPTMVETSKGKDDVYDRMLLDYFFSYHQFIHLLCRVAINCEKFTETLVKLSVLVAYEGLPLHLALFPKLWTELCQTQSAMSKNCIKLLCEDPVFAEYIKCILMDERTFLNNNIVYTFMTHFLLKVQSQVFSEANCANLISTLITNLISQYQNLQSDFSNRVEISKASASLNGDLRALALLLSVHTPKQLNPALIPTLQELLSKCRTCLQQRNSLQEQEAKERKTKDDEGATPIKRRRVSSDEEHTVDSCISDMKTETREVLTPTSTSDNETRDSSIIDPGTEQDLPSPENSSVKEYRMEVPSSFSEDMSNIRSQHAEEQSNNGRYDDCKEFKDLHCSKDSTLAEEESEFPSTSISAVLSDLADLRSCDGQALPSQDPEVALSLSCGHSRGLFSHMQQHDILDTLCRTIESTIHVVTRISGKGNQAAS
How it was run: (§1)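 HEK293T lysate in Tris/CHAPS/IGEPAL buffer with protease inhibitors (495 µg per sample) was given fragment at 200 µM or vehicle for 3 h, in triplicate. It then received Biotin-Ahx-Ub-VS at 0.5 µM final for 1 h. Labelled DUBs were NeutrAvidin-enriched, digested with LysC and trypsin, and run by diaPASEF LC-MS/MS. Values are average log2 fragment/vehicle ratios by unpaired t-test on global-median-normalised Spectronaut quantities of proteins with ≥2 unique peptides.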

USP36 = target: T1, USP36 (UniProt Q9P275)
T1 sequence (whole entry): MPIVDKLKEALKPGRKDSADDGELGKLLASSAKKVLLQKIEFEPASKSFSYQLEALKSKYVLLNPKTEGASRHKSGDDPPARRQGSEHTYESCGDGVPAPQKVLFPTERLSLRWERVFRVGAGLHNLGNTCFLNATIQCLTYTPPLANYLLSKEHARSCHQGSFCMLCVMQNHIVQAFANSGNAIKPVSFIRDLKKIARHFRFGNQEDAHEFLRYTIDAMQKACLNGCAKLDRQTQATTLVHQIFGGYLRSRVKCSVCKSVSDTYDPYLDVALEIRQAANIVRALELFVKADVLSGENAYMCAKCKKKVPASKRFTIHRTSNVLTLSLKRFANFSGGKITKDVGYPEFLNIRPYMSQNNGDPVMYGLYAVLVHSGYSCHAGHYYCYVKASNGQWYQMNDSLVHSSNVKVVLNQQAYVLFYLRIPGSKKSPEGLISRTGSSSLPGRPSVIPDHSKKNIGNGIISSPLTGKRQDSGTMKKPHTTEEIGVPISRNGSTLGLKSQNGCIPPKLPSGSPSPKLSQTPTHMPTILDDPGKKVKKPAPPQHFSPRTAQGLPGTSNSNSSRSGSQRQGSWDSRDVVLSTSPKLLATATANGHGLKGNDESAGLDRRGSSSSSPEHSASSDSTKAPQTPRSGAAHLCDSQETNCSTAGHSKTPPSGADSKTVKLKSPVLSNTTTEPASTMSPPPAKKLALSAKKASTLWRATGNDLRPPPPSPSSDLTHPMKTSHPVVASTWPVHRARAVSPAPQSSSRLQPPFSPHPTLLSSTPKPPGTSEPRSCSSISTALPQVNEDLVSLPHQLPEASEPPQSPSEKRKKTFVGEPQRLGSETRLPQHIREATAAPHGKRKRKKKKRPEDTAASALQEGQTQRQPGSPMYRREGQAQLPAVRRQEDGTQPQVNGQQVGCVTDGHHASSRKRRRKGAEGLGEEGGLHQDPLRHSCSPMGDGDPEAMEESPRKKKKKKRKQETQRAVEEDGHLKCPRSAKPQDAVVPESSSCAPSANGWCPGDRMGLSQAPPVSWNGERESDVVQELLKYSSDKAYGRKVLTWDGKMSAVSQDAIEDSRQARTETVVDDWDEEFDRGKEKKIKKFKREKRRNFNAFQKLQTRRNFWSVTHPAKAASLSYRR
How it was run: as §1

USP38 = target: T2, USP38 (UniProt Q8NB14)
T2 sequence (whole entry): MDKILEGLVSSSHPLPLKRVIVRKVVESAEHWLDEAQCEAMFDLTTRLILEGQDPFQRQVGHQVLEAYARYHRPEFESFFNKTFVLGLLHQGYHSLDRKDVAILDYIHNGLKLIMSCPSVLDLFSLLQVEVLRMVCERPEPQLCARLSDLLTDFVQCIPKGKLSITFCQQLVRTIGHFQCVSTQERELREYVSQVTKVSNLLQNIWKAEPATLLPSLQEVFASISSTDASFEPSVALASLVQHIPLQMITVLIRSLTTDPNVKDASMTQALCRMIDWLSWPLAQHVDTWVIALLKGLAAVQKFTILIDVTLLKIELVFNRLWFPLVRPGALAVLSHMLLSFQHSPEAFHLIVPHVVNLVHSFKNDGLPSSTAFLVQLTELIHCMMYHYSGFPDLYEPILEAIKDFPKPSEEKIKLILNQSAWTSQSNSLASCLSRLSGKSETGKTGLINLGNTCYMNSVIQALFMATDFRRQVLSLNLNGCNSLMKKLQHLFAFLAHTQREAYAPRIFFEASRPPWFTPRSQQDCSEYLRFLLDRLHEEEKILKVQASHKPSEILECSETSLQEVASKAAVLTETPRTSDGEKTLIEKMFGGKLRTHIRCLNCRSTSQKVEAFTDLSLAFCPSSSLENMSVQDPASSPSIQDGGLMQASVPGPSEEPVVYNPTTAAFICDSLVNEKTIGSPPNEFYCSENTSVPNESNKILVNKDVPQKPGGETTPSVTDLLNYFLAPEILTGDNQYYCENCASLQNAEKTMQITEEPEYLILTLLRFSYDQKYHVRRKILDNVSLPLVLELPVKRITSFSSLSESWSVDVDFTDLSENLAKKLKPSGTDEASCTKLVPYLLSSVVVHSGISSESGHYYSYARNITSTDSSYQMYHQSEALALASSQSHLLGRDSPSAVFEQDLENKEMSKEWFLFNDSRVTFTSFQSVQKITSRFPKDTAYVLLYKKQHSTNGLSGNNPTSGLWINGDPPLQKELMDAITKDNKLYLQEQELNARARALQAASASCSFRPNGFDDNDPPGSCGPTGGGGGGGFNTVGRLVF
How it was run: as §1

USP39 = target: T3, USP39 (UniProt Q53GS9)
T3 sequence (whole entry): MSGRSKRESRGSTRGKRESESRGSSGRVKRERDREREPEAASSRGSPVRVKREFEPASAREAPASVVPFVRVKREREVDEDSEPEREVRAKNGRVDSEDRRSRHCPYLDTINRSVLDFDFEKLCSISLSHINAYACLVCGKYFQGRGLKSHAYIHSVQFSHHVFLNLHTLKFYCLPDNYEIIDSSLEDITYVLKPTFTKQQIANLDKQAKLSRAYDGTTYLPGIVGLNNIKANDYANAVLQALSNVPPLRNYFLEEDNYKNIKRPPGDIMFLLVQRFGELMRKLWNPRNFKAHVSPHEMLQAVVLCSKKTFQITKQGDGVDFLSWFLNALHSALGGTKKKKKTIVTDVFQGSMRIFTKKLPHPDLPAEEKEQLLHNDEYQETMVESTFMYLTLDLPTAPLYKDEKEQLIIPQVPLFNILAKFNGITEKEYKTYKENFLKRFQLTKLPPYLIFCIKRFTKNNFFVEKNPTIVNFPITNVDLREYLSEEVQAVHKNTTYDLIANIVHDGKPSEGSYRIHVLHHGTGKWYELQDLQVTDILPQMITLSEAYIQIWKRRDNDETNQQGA
How it was run: as §1

USP4 = target: T4, USP4 (UniProt Q13107)
T4 sequence (whole entry): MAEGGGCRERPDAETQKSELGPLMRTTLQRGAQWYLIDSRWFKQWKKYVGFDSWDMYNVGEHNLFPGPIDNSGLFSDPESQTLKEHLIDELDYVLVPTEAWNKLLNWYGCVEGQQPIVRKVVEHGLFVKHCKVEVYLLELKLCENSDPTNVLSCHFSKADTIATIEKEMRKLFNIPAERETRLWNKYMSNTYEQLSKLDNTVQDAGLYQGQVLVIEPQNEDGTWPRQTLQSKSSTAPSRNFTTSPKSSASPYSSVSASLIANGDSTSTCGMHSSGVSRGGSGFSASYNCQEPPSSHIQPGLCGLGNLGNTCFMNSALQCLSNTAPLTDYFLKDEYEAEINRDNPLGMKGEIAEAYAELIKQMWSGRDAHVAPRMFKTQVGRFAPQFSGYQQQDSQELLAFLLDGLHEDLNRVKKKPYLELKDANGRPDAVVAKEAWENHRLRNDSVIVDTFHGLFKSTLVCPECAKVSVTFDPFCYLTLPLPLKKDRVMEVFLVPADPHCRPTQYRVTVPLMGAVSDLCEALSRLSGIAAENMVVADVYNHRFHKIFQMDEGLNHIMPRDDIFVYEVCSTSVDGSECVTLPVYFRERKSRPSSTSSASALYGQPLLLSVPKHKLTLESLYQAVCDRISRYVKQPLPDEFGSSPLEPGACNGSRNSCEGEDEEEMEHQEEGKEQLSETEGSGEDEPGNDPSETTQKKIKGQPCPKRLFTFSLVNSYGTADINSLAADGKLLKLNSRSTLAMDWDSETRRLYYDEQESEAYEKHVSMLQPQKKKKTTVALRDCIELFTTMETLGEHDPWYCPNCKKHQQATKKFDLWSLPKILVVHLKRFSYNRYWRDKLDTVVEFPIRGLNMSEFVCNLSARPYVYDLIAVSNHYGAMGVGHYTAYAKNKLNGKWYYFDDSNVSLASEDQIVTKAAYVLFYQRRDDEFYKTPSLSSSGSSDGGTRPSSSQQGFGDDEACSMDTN
How it was run: as §1

Measured: log2 ratio of Biotin-Ahx-Ub-VS probe labelling

N#Cc1cnn(-c2ccccc2)c1NC(=O)CCl
inactive: USP34 0.0145 | USP36 -0.28 | USP38 -0.229 | USP39 -0.0134 | USP4 -0.24
